From PubChem BioAssay AID1159580 (chemical genetic matrix, 2015)
Several values for one entry are separate records, joined by “and”; a condition that tells them apart may be missing. Equal entries are not always repeated. About 2,000 (36%) of roughly 5,500 compounds were called active. About 18% were inconclusive and are not listed. Cut-off read from the data, not from the text of the source: active = normalized growth mostly below about 0.91 (no sharp cut-off); inconclusive = no clear call, values can overlap the other calls; inactive = mostly above about 0.92. The list shows a part of the results.

Assay: chemical genetic growth profiling, strain panel (AID 1159580);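 note: tested at 20 µM; growth read once vehicle control cultures reached saturation at 30 °C; 1 = growth at the plate median or of vehicle wells; lower values mean less growth of the strain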
Details: S. cerevisiae deletion strains, growth OD

Measured: normalized growth

O=c1[nH]c(=O)n(C2C[C@@H](O)[C@@H](CO)O2)cc1F (stereo partly drawn)
inactive: locus YAL013W, strain DEP1, hits give low values 1.04 | locus YAL021C, strain ccr4, hits give low values 1.01 | locus YAL026C, strain drs2, hits give low values 0.996 | locus YAL030W, strain snc1, hits give low values 0.992 | locus YBL061C, strain skt5, hits give low values 0.987 | locus YBR009C, strain hhf1, hits give low values 1 | locus YBR021W, strain FUR4, hits give low values 1 | locus YBR023C, strain chs3, hits give low values 1 | locus YBR171W, strain sec66, hits give low values 0.993 | locus YBR229C, strain ROT2, hits give low values 1 | locus YBR231C, strain swc5, hits give low values 1 | locus YBR279W, strain paf1, hits give low values 1.01 | locus YCL011C, strain gbp2, hits give low values 1.01 | locus YCL016C, strain dcc1, hits give low values 0.994 | locus YCL029C, strain bik1, hits give low values 1.01 | locus YCL061C, strain MRC1, hits give low values 0.996 | locus YCL069W, strain vba3, hits give low values 0.987 | locus YCR088W, strain abp1, hits give low values 0.986 | locus YDL005C, strain med2, hits give low values 0.992 | locus YDL035C, strain GPR1, hits give low values 0.99 | locus YDL040C, strain nat1, hits give low values 1.01 | locus YDL074C, strain BRE1, hits give low values 1.04 | locus YDL101C, strain DUN1, hits give low values 1.03 | locus YDL185W, strain tfp1, hits give low values 1.01 | locus YDL192W, strain arf1, hits give low values 1.02 | locus YDR001C, strain nth1, hits give low values 0.979 | locus YDR069C, strain doa4, hits give low values 0.998 | locus YDR101C, strain arx1, hits give low values 1.01 | locus YDR137W, strain rgp1, hits give low values 0.989 | locus YDR159W, strain sac3, hits give low values 0.992 | locus YDR162C, strain NBP2, hits give low values 0.993 | locus YDR195W, strain ref2 0.984 | locus YDR297W, strain sur2, hits give low values 0.998 | locus YDR318W, strain mcm21, hits give low values 1.01 | locus YDR334W, strain swr1, hits give low values 0.97 | locus YDR335W, strain msn5, hits give low values 1.01 | locus YDR388W, hits give low values 1.01 | locus YDR392W, strain spt3, hits give low values 0.994 | locus YDR502C, strain sam2, hits give low values 1.01 | locus YEL003W, strain gim4, hits give low values 0.989 | locus YEL037C, strain rad23, hits give low values 0.993 | locus YEL061C, strain CIN8 (second series), hits give low values 0.981 | locus YEL061C, strain CIN8, hits give low values 1.01 | locus YER015W, strain faa2, hits give low values 0.998 | locus YER016W, strain bim1, hits give low values 1.01 | locus YER110C, hits give low values 1.02 | locus YER111C, strain swi4, hits give low values 0.996 | locus YER155C, strain BEM2 (second series), hits give low values 1.01 | locus YER155C, strain BEM2, hits give low values 1.01 | locus YER167W, strain BCK2, hits give low values 1 | locus YFR010W, strain ubp6, hits give low values 1.01 | locus YGL078C, strain dbp3, hits give low values 1 | locus YGL086W, strain mad1, hits give low values 1.01 | locus YGL167C, strain pmr1, hits give low values 0.996 | locus YGL173C, strain kem1, hits give low values 1.01 | locus YGL227W, strain vid30, hits give low values 0.979 | locus YGL240W, strain doc1, hits give low values 0.972 | locus YGL248W, strain PDE1, hits give low values 1.03 | locus YGL253W, strain hxk2, hits give low values 1 | locus YGR078C, strain PAC10, hits give low values 1.03 | locus YGR135W, strain pre9, hits give low values 1.01 | locus YGR252W, strain gcn5, hits give low values 1.01 | locus YHR013C, strain ard1, hits give low values 1.01 | locus YHR027C, strain rpn1, hits give low values 0.98 | locus YHR030C, strain SLT2, hits give low values 1 and 0.982 | locus YHR079C, strain IRE1 (second series), hits give low values 1.02 | locus YHR079C, strain IRE1, hits give low values 0.965 | locus YHR094C, strain hxt1, hits give low values 1.02 | locus YHR129C, strain ARP1, hits give low values 1.01 | locus YHR142W, strain chs7, hits give low values 0.985 | locus YHR200W, strain rpn10, hits give low values 1.01 | locus YIL066C, strain RNR3, hits give low values 0.988 | locus YIL073C, strain SPO22, hits give low values 1.04 | locus YIL125W, strain kgd1, hits give low values 1.02 | locus YIR030C, strain dcg1, hits give low values 1.01 | locus YJL092W, strain hpr5, hits give low values 0.971 | locus YJL095W, strain BCK1 (second series), hits give low values 1.01 | locus YJL095W, strain BCK1, hits give low values 1.06 and 0.975 | locus YJL115W, strain asf1, hits give low values 0.982 | locus YJL129C, strain trk1, hits give low values 0.963 | locus YJL134W, strain LCB3, hits give low values 1.01 | locus YJL154C, strain vps35, hits give low values 0.993 | locus YJL164C, strain tpk1, hits give low values 1 | locus YJL166W, strain qcr8, hits give low values 1.01 | locus YJL168C, strain set2, hits give low values 1.01 | locus YJL187C, strain SWE1 (second series), hits give low values 1.05 | locus YJL187C, strain SWE1, hits give low values 0.994 | locus YJR043C, strain POL32, hits give low values 0.975
